From the supplement of paper PMC8728848
About 410 targets per protein were measured; listed, in parts, are those with the strongest signals and a random draw of the rest.

Tests used:
Test in all cases: glycan array binding signal (z-score within array); higher = stronger binding
Settings in all cases: glycan notation: IUPAC condensed, linker removed
[1] = target: Fuc(a1-2)Gal(b1-3)GalNAc(b1-3)Gal
Method in brief: (§1)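 Glycan array binding is given as a within-array Z-score, which can be read as non-binding when negative. The arrays, 3228 of them, came from the Consortium for Functional Glycomics database and were retained only where the protein sequence was available. Z-scores were averaged across arrays of the same protein sequence at different concentrations or buffers and across linkers.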

Fuc(a1-2)Gal(b1-4)Glc6S = target: Fuc(a1-2)Gal(b1-4)Glc6S
Method in brief: as §1

[2] = target: Fuc(a1-2)Gal(b1-4)GlcNAc(b1-3)GalNAc
Method in brief: as §1

[3] = target: Fuc(a1-2)Gal(b1-4)[Fuc(a1-3)]GlcNAc(b1-2)Man(a1-3)[Fuc(a1-2)Gal(b1-4)[Fuc(a1-3)]GlcNAc(b1-2)Man(a1-6)]Man(b1-4)GlcNAc(b1-4)[Fuc(a1-6)]GlcNAc
Method in brief: as §1

[4] = target: Fuc(a1-2)Gal(b1-4)[Fuc(a1-3)]GlcNAc(b1-3)Gal(b1-4)[Fuc(a1-3)]GlcNAc(b1-3)Gal(b1-4)[Fuc(a1-3)]GlcNAc
Method in brief: as §1

[5] = target: Fuc(a1-2)Gal(b1-4)[Fuc(a1-3)]GlcNAc(b1-3)[Neu5Ac(a2-6)Gal(b1-4)GlcNAc(b1-6)]Gal(b1-4)Glc
Method in brief: as §1

[6] = target: Fuc(a1-2)[Gal(a1-3)]Gal(b1-4)GlcNAc(b1-6)GalNAc
Method in brief: as §1

[7] = target: Fuc(a1-2)[Gal(a1-3)]Gal(b1-4)[Fuc(a1-3)]GlcNAc(b1-3)GalNAc
Method in brief: as §1

[8] = target: Fuc(a1-2)[GalNAc(a1-3)]Gal(b1-3)GalNAc(b1-3)Gal(a1-4)Gal(b1-4)Glc
Method in brief: as §1

[9] = target: Fuc(a1-2)[GalNAc(a1-3)]Gal(b1-3)GlcNAc(b1-3)GalNAc
Method in brief: as §1

[10] = target: Fuc(a1-2)[GalNAc(a1-3)]Gal(b1-4)GlcNAc(b1-2)Man(a1-3)[Fuc(a1-2)[GalNAc(a1-3)]Gal(b1-4)GlcNAc(b1-2)Man(a1-6)]Man(b1-4)GlcNAc(b1-4)GlcNAc
Method in brief: as §1

[11] = target: Fuc(a1-2)[GalNAc(a1-3)]Gal(b1-4)[Fuc(a1-3)]GlcNAc(b1-3)GalNAc
Method in brief: as §1

[12] = target: Fuc(a1-3)[Gal(b1-4)]GlcNAc(b1-6)[Neu5Ac(a2-3)Gal(b1-3)]GalNAc
Method in brief: as §1

[13] = target: Gal(a1-4)Gal(b1-4)GlcNAc(b1-3)Gal(b1-4)Glc
Method in brief: as §1

Gal(b1-3)Gal = target: Gal(b1-3)Gal
Method in brief: as §1

[14] = target: Gal(b1-3)GalNAc(a1-3)[Fuc(a1-2)]Gal(b1-4)Glc
Method in brief: as §1

[15] = target: Gal(b1-3)GalNAc(b1-4)Gal(b1-4)Glc
Method in brief: as §1

[16] = target: Gal(b1-3)GlcNAc(a1-3)Gal(b1-4)GlcNAc
Method in brief: as §1

[17] = target: Gal(b1-3)[Neu5Ac(a2-6)]GlcNAc(b1-4)Gal(b1-4)Glc
Method in brief: as §1

[18] = target: Gal(b1-4)GlcNAc(b1-2)Man(a1-3)[Gal(b1-4)GlcNAc(b1-2)Man(a1-6)]Man(b1-4)GlcNAc(b1-4)[Fuc(a1-6)]GlcNAc
Method in brief: as §1

[19] = target: Gal(b1-4)GlcNAc(b1-2)Man(a1-3)[Gal(b1-4)GlcNAc(b1-2)Man(a1-6)][Gal(b1-4)GlcNAc(b1-4)]Man(b1-4)GlcNAc(b1-4)[Fuc(a1-6)]GlcNAc
Method in brief: as §1

[20] = target: Gal(b1-4)GlcNAc(b1-2)Man(a1-3)[GlcNAc(b1-4)][Gal(b1-4)GlcNAc(b1-2)Man(a1-6)]Man(b1-4)GlcNAc(b1-4)GlcNAc
Method in brief: as §1

[21] = target: Gal(b1-4)GlcNAc(b1-2)Man(a1-3)[Man(a1-6)]Man(b1-4)GlcNAc(b1-4)GlcNAc
Method in brief: as §1

[22] = target: Gal(b1-4)GlcNAc(b1-2)[Gal(b1-4)GlcNAc(b1-4)]Man(a1-3)[GlcNAc(b1-4)][Gal(b1-4)GlcNAc(b1-2)Man(a1-6)]Man(b1-4)GlcNAc(b1-4)GlcNAc
Method in brief: as §1

[23] = target: Gal(b1-4)GlcNAc(b1-3)Gal(b1-4)GlcNAc(b1-3)[Gal(b1-4)GlcNAc(b1-3)Gal(b1-4)GlcNAc(b1-6)]GalNAc
Method in brief: as §1

Gal3S6S(b1-4)GlcNAc6S = target: Gal3S6S(b1-4)GlcNAc6S
Method in brief: as §1

Gal6S(b1-3)GlcNAc6S = target: Gal6S(b1-3)GlcNAc6S
Method in brief: as §1

Gal6S(b1-4)GlcNAc6S = target: Gal6S(b1-4)GlcNAc6S
Method in brief: as §1

[24] = target: GalNAc(a1-3)GalNAc(b1-3)Gal(a1-4)Gal(b1-4)Glc
Method in brief: as §1

[25] = target: GalNAc(b1-4)GlcNAc(b1-2)Man
Method in brief: as §1

B1: PpFlo1 (Pichia pastoris) (protein)
chain: MGSSHHHHHHSSGLVPRGSHMQESGDGDISDSAYACDIDATRYDGFNATIYEFQPGDGRLTRDPVFMSTGYLNRTQLHSITGVTDPGFSIYTPGVPTTTLYGIPNVNWENLLLELKGYFRAEVSGDYGLSLRNIDDSAILFFGKETAFQCCNENSISNEASTDYSLFTIFRQEGDETTNLDSFTYTQYLEAGKYYPVRTFFVNIERHAVFNFTMTLPDGTELTDFHNYIYQFGALDEEQCQA
B1 was tested. Which “glycan array binding signal (z-score)” value [1] did it give?
Its value is -0.068.

What about the “glycan array binding signal (z-score)” value (Fuc(a1-2)Gal(b1-4)Glc6S) of the same binder?
Its value is -0.627.

And the “glycan array binding signal (z-score)” value [2]?
The value was 9.01.

And the “glycan array binding signal (z-score)” value [3]?
The value was 0.805.

What about the “glycan array binding signal (z-score)” value [4] of the same binder?
Its value is 0.218.

And the “glycan array binding signal (z-score)” value [5]?
The value was -0.279.

What about the “glycan array binding signal (z-score)” value [6] of the same binder?
Its value is -0.228.

What about the “glycan array binding signal (z-score)” value [7] of the same binder?
Its value is 1.04.

And the “glycan array binding signal (z-score)” value [8]?
Its value is -0.244.

What about the “glycan array binding signal (z-score)” value [9] of the same binder?
Its value is 3.23.

What about the “glycan array binding signal (z-score)” value [10] of the same binder?
Its value is 2.04.

What about the “glycan array binding signal (z-score)” value [11] of the same binder?
Its value is 7.08.

What about the “glycan array binding signal (z-score)” value [12] of the same binder?
The value was 3.09.

What about the “glycan array binding signal (z-score)” value [13] of the same binder?
Its value is -0.25.

And the “glycan array binding signal (z-score)” value (Gal(b1-3)Gal)?
The value was 0.345.

What about the “glycan array binding signal (z-score)” value [14] of the same binder?
The value was -0.55.

What about the “glycan array binding signal (z-score)” value [15] of the same binder?
Its value is 3.27.

What about the “glycan array binding signal (z-score)” value [16] of the same binder?
The value was -0.388.

What about the “glycan array binding signal (z-score)” value [17] of the same binder?
The value was 0.298.

And the “glycan array binding signal (z-score)” value [18]?
Its value is -0.323.

And the “glycan array binding signal (z-score)” value [19]?
The value was 0.235.

What about the “glycan array binding signal (z-score)” value [20] of the same binder?
The value was -0.214.

What about the “glycan array binding signal (z-score)” value [21] of the same binder?
Its value is 1.6.

And the “glycan array binding signal (z-score)” value [22]?
Its value is -0.266.

What about the “glycan array binding signal (z-score)” value [23] of the same binder?
The value was 0.345.

What about the “glycan array binding signal (z-score)” value (Gal3S6S(b1-4)GlcNAc6S) of the same binder?
Its value is 1.38.

And the “glycan array binding signal (z-score)” value (Gal6S(b1-3)GlcNAc6S)?
The value was 2.66.

What about the “glycan array binding signal (z-score)” value (Gal6S(b1-4)GlcNAc6S) of the same binder?
The value was 1.66.

What about the “glycan array binding signal (z-score)” value [24] of the same binder?
The value was -0.647.

What about the “glycan array binding signal (z-score)” value [25] of the same binder?
The value was -0.267.
